An excerpt weighted towards active compounds, which were near 15% of everything screened.
12-LOX inh: Primary qHTS assay for inhibitors of human arachidonate 12S-lipoxygenase (ALOX12): Round 2. Potency, µM (highest dose often 108 µM), most hits filed as inhibitors. Polyunsaturated fatty acid lipoxygenase ALOX12 (Homo sapiens), P18054. 580,000 tested, 1.1% active. AID 1671190, 2021. purified 12hLO, xylenol orange hydroperoxide absorbance
Target sequence (P18054 whole entry, looked up): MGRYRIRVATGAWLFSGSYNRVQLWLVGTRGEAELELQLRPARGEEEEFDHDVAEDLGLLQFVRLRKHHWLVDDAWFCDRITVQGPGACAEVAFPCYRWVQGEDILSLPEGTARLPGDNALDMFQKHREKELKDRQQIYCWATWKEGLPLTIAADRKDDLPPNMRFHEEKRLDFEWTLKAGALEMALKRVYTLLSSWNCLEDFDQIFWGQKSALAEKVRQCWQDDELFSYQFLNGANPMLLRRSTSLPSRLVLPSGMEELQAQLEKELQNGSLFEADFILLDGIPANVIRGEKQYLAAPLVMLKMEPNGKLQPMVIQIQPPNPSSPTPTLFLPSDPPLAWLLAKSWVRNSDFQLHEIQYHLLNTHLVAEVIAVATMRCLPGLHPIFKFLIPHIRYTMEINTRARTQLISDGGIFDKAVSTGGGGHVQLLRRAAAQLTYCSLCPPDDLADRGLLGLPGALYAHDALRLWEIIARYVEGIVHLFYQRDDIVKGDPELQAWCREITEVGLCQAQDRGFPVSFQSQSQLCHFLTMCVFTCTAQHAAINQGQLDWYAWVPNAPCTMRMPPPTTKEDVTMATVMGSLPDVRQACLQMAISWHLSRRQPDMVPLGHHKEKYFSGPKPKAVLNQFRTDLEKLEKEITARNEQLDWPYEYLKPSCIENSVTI
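Purified human 12hLO at 150 nM in 25 mM Hepes, 0.01% Triton X-100, pH 7.0, preincubated 15 min at room temperature with compound. Reaction started with 40 uM arachidonic acid, 30 min at room temperature. Hydroperoxide measured by Fe-xylenol orange, 573/405 nm absorbance ratio.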
RORgamma inh: qHTS for inhibitors of ROR gamma transcriptional activity; Nuclear receptor ROR-gamma (Mus musculus), P51450; Drosophila S2 Gal4-RORgamma UAS-luciferase reporter, 20 h; Potency, µM (titrated, usually from 53.6 µM), hits mostly inhibitors; 310,000 tested, 5.4% active; AID 2551, 2010; further: nearly all actives have a fitted effect of over 60% in size
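Schneider cells (Drosophila), stable Gal4 DBD–ROR gamma + UAS-luc; 1 hr cmpd preincubation; Cu2+ induction 700 uM final; 20 hr ambient; luminescence.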
DT40 TDP1 CPT: qHTS for Inhibitors of human tyrosyl-DNA phosphodiesterase 1 (TDP1): qHTS in cells in presence of CPT | chicken DT40 Tdp1-/-;hTDP1 cells + 20 nM CPT, ATP luminescence, 48 h | Potency, µM (highest dose often 46.2 µM), usual class: inhibitors | 420,000 tested, 12% active; further: nearly all actives have a fitted effect of over 55% in size
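Cell growth measured by CellTiter-Glo luminescence after a minimum 48 h, 37 C compound exposure with 20 nM CPT in Tdp1-knockout DT40 cells stably expressing hTDP1, seeded 400/well; qHTS titration format.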
ELG1 repair inh: qHTS screen for small molecules that inhibit ELG1-dependent DNA repair in human embryonic kidney (HEK293T) cells expressing luciferase-tagged ELG1 | HEK293T ELG1-luciferase reporter, luminescence, 16 h; DNA damage induced by 5-fluorouridine | Potency, µM (top dose mostly 46.1 µM), actives largely listed as inhibitors | 330,000 tested, 2.3% active | AID 504467, 2011; further: nearly all actives have a fitted effect of over 55% in size
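Luminescence from the luciferase reporter, measured 30 min after ONE-Glo reagent at room temperature, was the read-out. Beforehand, 2,000 cells per well were exposed for 16 hr at 37 °C to 5-fluorouridine together with compound or vehicle.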
Gal4-VP16 FLuc: VP16 counterscreen qHTS for inhibitors of ROR gamma transcriptional activity. Drosophila S2 Gal4-VP16 UAS-luciferase, luminescence, 20 h. Potency, µM (top dose mostly 53.6 µM), most hits filed as inhibitors. 310,000 tested, 3.5% active;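 further: Gal4-VP16 expression switched on by copper sulfate through the metallothionein promoter; nearly all actives have a fitted effect of over 50% in size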
DT40 TDP1 no CPT: qHTS for Inhibitors of human tyrosyl-DNA phosphodiesterase 1 (TDP1): qHTS in cells in absence of CPT; DT40 Tdp1-/- hTDP1 cells, no CPT, ATP luminescence, 48 h; AID 686978, 2013; 420,000 tested, 15% active; Potency, µM (highest dose often 46.2 µM), most hits filed as inhibitors; further: nearly all actives have a fitted effect of over 55% in size
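Luminescent ATP content (CellTiter-Glo) served as the growth readout. Knockout chicken DT40 cells expressing human TDP1 were exposed to compounds without camptothecin for a minimum 48 hr at 37 °C.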
Numbers stand for hits; - = inactive; ? = inconclusive; . = no result given; ! = a repeat was not active; [ ] = another dose, or the depositor's remark. The call rests on the fitted dose curve; in most records, active means well fitted curve in the direction sought with a large enough effect; inconclusive means small, poorly fitted or top-dose-only effect, or another doubt; inactive means no such curve, though single readings can be large; an effect the other way counts as inactive or inconclusive.

SMILES	12-LOX inh	RORgamma inh	DT40 TDP1 CPT	ELG1 repair inh	Gal4-VP16 FLuc	DT40 TDP1 no CPT
CCC(=O)N1CCN(c2ccccc2NC(=O)Cc2ccc(Cl)cc2)CC1	-	-	-	-	-	23µM
Cc1cc(C)cc(NC(=O)CC(C)n2nc(C)cc2C)c1 (centres undefined)	-	.	21µM	.	.	?
CC1CCC2(CC1)NC(=O)N(CC(=O)NCc1cccc(Br)c1)C2=O (centres undefined)	-	.	.	.	.	.
COC(=O)[C@]12CCCCC=C1N(Cc1ccc(Cl)cc1Cl)C(=O)[C@H](CC(=O)NCc1cccs1)C2	-	.	?	.	.	23µM
COc1cc(Br)cc2cc(C(=O)N3c4ccccc4CC3C)c(=O)oc12 (centres undefined)	-	.	.	.	.	.
CCOC(=O)COC(=O)CNC(=O)c1ccc(C)c(C)c1	-	.	.	.	.	.
COC(=O)c1ccc2nc(-c3cccc(Cl)c3)c(Cc3ccccc3)n2c1	-	.	20.6µM	.	.	10.3µM
Cc1cccc(C(=O)Nc2ccc(C(=O)/C=C/c3cccnc3)cc2)c1	?	-[10 µM]	5.2µM	?	?	4.6µM
CC(=O)N1CCOc2ccc(S(=O)(=O)NCC3CCC(C(=O)Nc4ccc(C)cn4)CC3)cc21 (centres undefined)	-	-	14.6µM	5.17µM	?	13µM
CCOC(=O)/C=C/C(=O)Nc1ccccc1-c1ccccc1NC(=O)/C=C/C(=O)OCC	-	?	4.6µM	?	?	5.2µM
COc1cccc(C(N)c2nc(-c3csc4ccccc34)cs2)c1 (centres undefined)	.	.	3.7µM	.	.	2.9µM
CCOC(=O)/C=C/[C@@H](CCC(=O)OC)NC(=O)C(F)(F)F	-	.	.	.	.	.
CSC1=C(C#N)C(=O)NC(c2ccc(Cl)cc2)S1 (centres undefined)	-	-	?	-	-	16µM
CCCN(CC(=O)Nc1ccccc1C)C(=O)c1ccc(COc2ccccc2)cc1	-	?	23µM	?	?	?
Oc1ccc(Cl)cc1C1=NNC(c2cc(Br)cc3c2OCOC3)C1 (centres undefined)	-	7.9µM	?	?	?	?
COc1ccc(N2C(S)=C(C#N)C(=O)NC2c2ccco2)cc1 (centres undefined)	45µM	-	?	-	?	?
COc1ccc(Cl)cc1Nc1nc2ccc(C(=O)c3ccccc3)cc2n2cnnc12	?	.	-	.	.	-
Cn1c(=O)oc2cc(S(=O)(=O)N3CCN(c4ccccc4F)CC3)ccc21	-	-	-	-	-	-
Cc1cccn2c(=O)c(/C=C(\C#N)C(=O)NCc3ccco3)c(N3CCCCC3)nc12	-	-	?	18µM	-	?
CCOC(=O)c1cc(-c2ccc(C)cc2)n(CCC(=O)N2CCN(c3ccccn3)CC2)c1C	?	-[10 µM]	23.1µM	20.6µM	-	23.1µM
CCCNC(=O)C1COC2(CCN(C(=O)c3cccc(OC)c3)CC2)N1C(=O)c1ccccc1 (centres undefined)	-	.	.	.	.	.
O=C1Nc2ccccc2CC12CCN(CC1CC1)CC2	-	.	.	.	.	.
CCc1ccc(-c2cc(C(=O)Nc3c(C)n(C)n(-c4ccccc4)c3=O)c3ccccc3n2)s1	?	-	?	?	-	16µM
Clc1ccc(-c2nc3n(n2)Cc2ccccc2-3)cc1	-	-	-	?	-	-
COc1ccc(S(=O)(=O)N(C)CC(=O)Nc2ccccc2C(F)(F)F)cc1Cl	-	-	?	-	-	-
SMILES	12-LOX inh	RORgamma inh	DT40 TDP1 CPT	ELG1 repair inh	Gal4-VP16 FLuc	DT40 TDP1 no CPT
CSCCC(NC(=O)c1ccco1)C(=O)N1CCN(C(c2ccccc2)c2ccccc2)CC1 (centres undefined)	-	.	23.1µM	-	.	16.4µM
COc1ccc(N(C)S(=O)(=O)c2cccc(C(=O)NCC3CCCCC3)c2)cc1	-	-	23µM	?	-	13µM
CCOc1cc(/C=N/NC(=O)c2ccc(O)cc2)ccc1Oc1nc(Cl)ncc1F	?	?	21µM	?	-	?
NC(=S)Cc1ccc(Cl)cc1Cl	-	?	-	-	?	-
COc1ccc(CCN2CCC(Nc3nc4ccccc4n3Cc3ccc(F)cc3)CC2)cc1	?	14.1µM!	14.6µM	-	?	7.31µM
CC(Oc1ccccc1)C(=O)N1CC(Oc2cccc(-c3nc(-c4ccccc4)no3)c2)C1 (centres undefined)	-	.	.	.	.	.
CS(=O)(=O)Cc1cc(Sc2ccccc2)nc(-c2ccncc2)n1	?	-	-	-	-	-
COc1ccc(CCC(=O)N2CCC3(CC2)NC(=O)N(c2cccc(Cl)c2)N3)cc1	2µM	.	.	.	.	.
CCCOc1ccc(N2C(=O)CC(N(CCc3ccc(OC)c(OC)c3)C(=S)Nc3ccccc3)C2=O)cc1 (centres undefined)	.	-	?	16µM	-	?
FC(F)(F)c1cnc(NNC(=S)Nc2cccnc2)c(Cl)c1	-	13µM	?	?	?	21µM
CC(=O)c1c(C)[nH]c(C(=O)Nc2cc(F)ccc2C)c1C	-	-	-	-	-	-
N#Cc1c(N)n[nH]c1-c1cc2c([nH]1)CCCC2	-	?	?	?	-	-
CC(CCc1ccccc1)NC(=O)COC(=O)c1ccc([N+](=O)[O-])cc1 (centres undefined)	-	-	-	?	-	-
COc1ccc(NC(=O)CSc2nnc3ccccn23)cc1S(=O)(=O)N1CCCCC1	-	.	.	.	.	.
COc1ccccc1OCCNC(=O)c1ccc(Cn2ccn3nc4c(c3c2=O)CCCC4)cc1	-	.	.	.	.	.
COc1ccc(N2CCN(Cc3cc(=O)oc4ccc(Cl)cc34)CC2)cc1	-	-	?	-	-	-
Cc1cnc(C(=O)N2CCC(C(=O)N3CCCCCCNC(=O)CC3)CC2)cn1	-	.	.	.	.	.
CC(C)(C)c1csc(C2CN(CCC#N)CCO2)n1 (centres undefined)	-	.	.	.	.	.
COc1ccc(NC(=O)c2cc3ccccc3o2)cc1OC	-	.	-	?	.	-
CCOC(=O)c1cc2cc(C#N)ccc2[nH]1	-	.	.	.	.	.
CN(/N=C/c1cc(Cl)cc(Cl)c1O)C(=S)NC(C)(C)C	-	?	?	?	16µM	16µM
N#Cc1cccnc1NCCc1coc(-c2ccccc2)n1	-	.	.	.	.	.
CCOC(=O)C1=C(N)c2ccccc2CC1C1CCCC1 (centres undefined)	-	-	25.9µM	-	-	?
O=C(NCc1ccccc1)c1onc(CSc2ccc(Cl)cc2)c1C(=O)NCC1CC1	-	.	?	-	.	?
Cc1cc(S(=O)(=O)C(CNC(=O)c2ccc(F)c(F)c2)c2cccs2)ccc1F (centres undefined)	-	.	-	.	.	-
Clc1cc2nc[nH]c2cc1Cl	-	-	-	-	-	-
CCOC(=O)N1CCN(C(=O)C[C@@H]2C[C@@]3(C(=O)OCC)CCC=C3N(Cc3ccccc3)C2=O)CC1	-	.	-	.	.	-
O=C(Nc1ccc(F)cc1F)C1(CCO)CCN(c2ncccn2)C1 (centres undefined)	-	.	.	.	.	.
COc1cc(/C=C2\C(C)=C(C#N)c3nc(N)c(C#N)c(C)c32)ccc1OCC(=O)O	?	-	23µM	-	-	?
O=C(CSc1nc2[nH]ncc2c(=O)n1-c1ccc(F)c(F)c1)N1CCc2ccccc21	-	.	.	.	.	.

Compound activity from PubChem BioAssay.
